These results are taken from the supplement of paper PMC4894684.

Structures can show the parent of a compound that is named as a salt. ± gives the standard deviation of the averaged measurements.

In this test the test system is Toxoplasma gondii RH (in HFF). Kind of test: parasite growth relative to the screen mean (all compounds = 100%); higher = less inhibition of parasite growth. The following applies: 5 µM; 72 h; oxygen 21 %. The procedure, abridged:
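Values give growth relative to the screen mean. The screen mean (all compounds) is set at 100%, and two screens were averaged. Compounds at 5 µM final were placed on confluent human foreskin fibroblasts, which were infected within 2 h with RH β-Gal–GFP Toxoplasma (MOI 1:5) and kept 72 h at 21% O2 before a CPRG β-Gal readout against in-plate standard curves.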
Consider `NCCc1c[nH]c2ccc(C(N)=O)cc12` [5-Carboxamidotryptamine maleate], for which the parasite growth came out at 158 ± 72%. For `CCCCC1(C2CCCC2)Cc2cc(OCCCC(=O)O)c(Cl)c(Cl)c2C1=O` (centres undefined) the value was 124 ± 5%; for `COC(=O)/C=C/C(=O)N[C@@H]1CC[C@@]2(O)[C@H]3Cc4ccc(O)c5c4[C@@]2(CCN3CC2CC2)[C@H]1O5` [β-Funaltrexamine hydrochloride], 74.5 ± 28%; for `CN1CC[C@@H]2CN3CCc4cccc(c43)[C@@H]2C1` [SDZ SER 082 fumarate], 165 ± 19%. `Oc1ccc2c3c1O[C@H]1c4oc5ccccc5c4C[C@@]4(O)[C@@H](C2)N(CC2CC2)CC[C@]314` [Naltriben mesylate] came in with a parasite growth of 127 ± 55%. `C1CCc2nnnn2CC1` [Pentylenetetrazole] displayed a parasite growth of 110 ± 22%.

Take `O=C1NC(=O)c2c1c1c3ccccc3[nH]c1c1[nH]c3ccccc3c21` [Arcyriaflavin A]: the parasite growth is 21.1 ± 14%. On to `CN1Cc2ccccc2[C@@H]2c3cccc4[nH]cc(c34)C[C@H]21`, for which the parasite growth turned out to be 132 ± 9.8%. For `N=C(NCc1ccc(Cl)cc1)SCCCc1c[nH]cn1` [Clobenpropit dihydrobromide] the value was 106 ± 11%.

As to `C[C@@H](N)Cc1cnc[nH]1` [(R)-(-)- α-Methylhistamine dihydrobromide], the parasite growth was 107 ± 25%. In the case of `N.N.[Cl][Pt][Cl]` [Cisplatin] it was 144 ± 80%; in that of `COc1ccc2[nH]cc(C3=CCNCC3)c2c1`, 105 ± 28%; in that of `CN1[C@@H]2C[C@@H](OC(=O)[C@H](CO)c3ccccc3)C[C@H]1[C@@H]1O[C@@H]12` [Scopolamine hydrobromide], 83.5 ± 48%.

On to `CN1C[C@H](CNC(=O)OCc2ccccc2)C[C@@H]2c3cccc4c3c(cn4C)C[C@H]21` [Metergoline], for which the parasite growth stood at 71 ± 0.52%.

`CCNC(=O)[C@H]1O[C@@H](n2cnc3c(N)ncnc32)[C@H](O)[C@@H]1O`: the parasite growth is 93 ± 12%. On to `COC1(C[S@+]([O-])c2ccccc2)CCN(CCc2c[nH]c3ccc(F)cc23)CC1`, for which the parasite growth was 67.1 ± 9.3%.

`C/C(O)=C(\C#N)C(=O)Nc1cc(Br)ccc1Br` gave a parasite growth of 130 ± 7.2%. The compound `CCCCCCC[n+]1ccc(-c2cc[n+](CCCCCCC)cc2)cc1` [DHBP dibromide] showed a parasite growth of 86.1 ± 44%. For `O=C(O)/C=C/CO` [trans-4-Hydroxycrotonic acid], the parasite growth amounted to 108 ± 8.3%. `Cc1onc(O)c1C[C@H](N)C(=O)O` had a parasite growth of 113 ± 34%.

`NCC(O)c1ccc(O)cc1` (centres undefined) [Octopamine hydrochloride] showed a parasite growth of 76.6 ± 12%. In the case of `C[C@@H]1CC[C@H]2[C@@H](C)C(=O)O[C@@H]3O[C@@]4(C)CC[C@@H]1[C@]32OO4` [Artemisinin] it was 31.6 ± 8.8%; in that of `C[C@H](N)Cn1ccc2cc(F)c(Cl)cc21` [Ro 60-0175 fumarate], 115 ± 28%. For `Clc1ccc(C2=CCCC3CCC2N3)cn1` (centres undefined) [UB 165 fumarate] the value was 106 ± 11%.
